Experimental data published in the supplement of paper PMC10849652.
About 7,900 targets were measured; listed, in parts, are those with a hit and a random draw of the rest. About 0.6% of all pairs of compound and target were hits. Unmarked numbers belong to inactive results.

Columns and labels:
Assay in all cases: log2 fold change, soluble protein after heating vs DMSO (PISA); higher = thermal stabilisation; K562 cells, 10 uM, 30 min; active = over 0.2 and 3.5 SD of the protein, either way, in both replicates (recomputed)
IRAK-1-4 Inhibitor I = compound: C1COCCN1CCN2C3=CC=CC=C3N=C2NC(=O)C4=CC(=CC=C4)[N+](=O)[O-] [IRAK-1-4 Inhibitor I]
In short: (§1)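 K562 cells at 2×10^6 cells/mL were treated for 30 min with 10 μM compound, and aliquots were heated for 3 min over 48°C-58°C before pooling. Extraction used PBS with 0.5% NP-40 at 4°C, and soluble protein was the supernatant after 21,000xg for 90 min, measured by TMTpro 16plex LC-MS/MS with channel sums equalised. Thermal stability values, relative to control samples and from duplicates, are log2 fold changes.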

ibrutinib = compound: C=CC(=O)N1CCC[C@@H](n2nc(-c3ccc(Oc4ccccc4)cc3)c3c(N)ncnc32)C1 [ibrutinib]
In short: as §1

[1] = compound: CC(=O)c1cnc2ccc(-c3cc(Cl)c(O)c(Cl)c3)nc2c1N[C@H]1CC[C@H](CN(C)C)CC1
In short: as §1

ralimetinib = compound: CC(C)(C)Cn1c(N)nc2ccc(-c3[nH]c(C(C)(C)C)nc3-c3ccc(F)cc3)nc21 [ralimetinib]
In short: as §1

[2] = compound: CC(C)(O)CC(=O)NCCn1ccc2ncnc(Nc3ccc(Oc4cccc(C(F)(F)F)c4)c(Cl)c3)c21
In short: as §1

[3] = compound: CC(C)C1=C2N=C(C=C(N2N=C1)NCC3=CC=CC=C3)NCCCCCCN
In short: as §1

[4] = compound: CC(C)C[C@@H](C=O)NC(=O)[C@H](CC(C)C)NC(=O)[C@H](CC(C)C)NC(=O)OCc1ccccc1
In short: as §1

pinometostat = compound: CC(C)N(C[C@H]1O[C@@H](n2cnc3c(N)ncnc32)[C@H](O)[C@@H]1O)[C@H]1C[C@@H](CCc2nc3cc(C(C)(C)C)ccc3[nH]2)C1 [pinometostat]
In short: as §1

[5] = compound: CC1=C(C(CC(=O)N1)C2=CC=C(C=C2)C(F)(F)F)C(=O)NC3=C(C=C4C(=C3)C=NN4)F
In short: as §1

[6] = compound: CC1=C(C2=C(C=C1)C(=O)C3=CC=CC=C3N2CCCN)C
In short: as §1

[7] = compound: CC1=C(C=C(C=C1)NC(=O)C2=CC(=CC=C2)C(C)(C)C#N)NC3=CC4=C(C=C3)N=CN(C4=O)C
In short: as §1

[8] = compound: CC1=C(C=C(C=C1)NC(=O)C2=CC(=CC=C2)N(C)C)NC(=O)C3=CC=C(C=C3)O
In short: as §1

[9] = compound: CC1=CC=C(C=C1)SC2=C3C=C(SC3=CN=C2)C(=O)N
In short: as §1

[10] = compound: CC1=NC(=CC=C1)C2=C(N=C(N2)C(C)(C)C)C3=CC4=NC=CN=C4C=C3
In short: as §1

Nexturastat A = compound: CCCCN(Cc1ccc(C(=O)NO)cc1)C(=O)Nc1ccccc1 [Nexturastat A]
In short: as §1

vemurafenib = compound: CCCS(=O)(=O)Nc1ccc(F)c(C(=O)c2c[nH]c3ncc(-c4ccc(Cl)cc4)cc23)c1F [vemurafenib]
In short: as §1

[11] = compound: CCCS(=O)(=O)Nc1ccc(F)c(C(=O)c2c[nH]c3ncc(Cl)cc23)c1F
In short: as §1

[12] = compound: CCCc1cc(C)[nH]c(=O)c1CNC(=O)c1cc(-c2ccnc(N3CCN(C)CC3)c2)cc2c1cnn2C(C)C
In short: as §1

givinostat = compound: CCN(CC)Cc1ccc2cc(COC(=O)Nc3ccc(C(=O)NO)cc3)ccc2c1 [givinostat]
In short: as §1

barasertib = compound: CCN(CCCOc1ccc2c(Nc3cc(CC(=O)Nc4cccc(F)c4)[nH]n3)ncnc2c1)CCOP(=O)(O)O [barasertib]
In short: as §1

UniProt Q15003, sequence (Q15003 whole entry, looked up): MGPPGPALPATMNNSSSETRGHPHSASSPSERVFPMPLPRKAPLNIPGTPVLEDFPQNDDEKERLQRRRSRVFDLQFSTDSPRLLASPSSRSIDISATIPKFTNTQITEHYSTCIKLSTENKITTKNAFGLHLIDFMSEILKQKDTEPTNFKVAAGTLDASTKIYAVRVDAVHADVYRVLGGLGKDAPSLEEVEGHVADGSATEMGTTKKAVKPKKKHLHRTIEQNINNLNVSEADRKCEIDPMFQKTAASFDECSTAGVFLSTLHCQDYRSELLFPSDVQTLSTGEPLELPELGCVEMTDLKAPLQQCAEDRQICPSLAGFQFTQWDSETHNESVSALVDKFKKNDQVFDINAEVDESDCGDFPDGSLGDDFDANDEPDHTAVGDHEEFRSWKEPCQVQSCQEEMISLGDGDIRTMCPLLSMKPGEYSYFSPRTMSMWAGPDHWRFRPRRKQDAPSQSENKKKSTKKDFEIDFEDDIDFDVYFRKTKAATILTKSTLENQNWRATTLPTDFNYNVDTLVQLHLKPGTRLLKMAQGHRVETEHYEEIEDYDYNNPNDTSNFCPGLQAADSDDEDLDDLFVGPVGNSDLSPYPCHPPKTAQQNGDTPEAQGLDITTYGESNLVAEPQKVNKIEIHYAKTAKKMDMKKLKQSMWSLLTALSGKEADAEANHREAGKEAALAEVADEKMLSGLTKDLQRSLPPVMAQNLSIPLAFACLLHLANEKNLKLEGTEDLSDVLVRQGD
UniProt Q15014, sequence (Q15014 whole entry, looked up): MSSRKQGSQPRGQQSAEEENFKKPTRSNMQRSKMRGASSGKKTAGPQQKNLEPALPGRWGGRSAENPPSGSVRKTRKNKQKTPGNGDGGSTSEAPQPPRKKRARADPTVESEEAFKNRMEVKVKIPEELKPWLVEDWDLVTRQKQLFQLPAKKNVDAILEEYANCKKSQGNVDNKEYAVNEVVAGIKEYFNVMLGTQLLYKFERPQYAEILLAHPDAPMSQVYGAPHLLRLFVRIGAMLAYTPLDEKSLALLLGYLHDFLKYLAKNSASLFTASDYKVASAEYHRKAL
UniProt Q96IV0, sequence (Q96IV0 whole entry, looked up): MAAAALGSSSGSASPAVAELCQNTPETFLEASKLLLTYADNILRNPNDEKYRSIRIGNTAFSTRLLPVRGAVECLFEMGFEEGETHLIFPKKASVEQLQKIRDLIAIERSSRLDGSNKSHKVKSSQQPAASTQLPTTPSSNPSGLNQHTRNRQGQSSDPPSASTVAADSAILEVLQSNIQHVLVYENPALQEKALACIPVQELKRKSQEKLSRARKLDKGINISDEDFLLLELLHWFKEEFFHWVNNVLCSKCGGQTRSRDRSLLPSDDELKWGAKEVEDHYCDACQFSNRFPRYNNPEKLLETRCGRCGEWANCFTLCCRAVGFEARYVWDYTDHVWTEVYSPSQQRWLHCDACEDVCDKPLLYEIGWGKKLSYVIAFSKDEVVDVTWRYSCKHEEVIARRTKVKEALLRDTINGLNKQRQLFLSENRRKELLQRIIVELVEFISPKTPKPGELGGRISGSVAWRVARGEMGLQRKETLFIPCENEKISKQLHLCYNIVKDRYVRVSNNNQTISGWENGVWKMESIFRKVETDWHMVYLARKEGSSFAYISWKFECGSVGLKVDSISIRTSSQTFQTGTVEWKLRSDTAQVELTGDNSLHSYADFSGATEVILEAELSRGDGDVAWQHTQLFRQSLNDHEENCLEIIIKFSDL
UniProt O14950, sequence (O14950 whole entry, looked up): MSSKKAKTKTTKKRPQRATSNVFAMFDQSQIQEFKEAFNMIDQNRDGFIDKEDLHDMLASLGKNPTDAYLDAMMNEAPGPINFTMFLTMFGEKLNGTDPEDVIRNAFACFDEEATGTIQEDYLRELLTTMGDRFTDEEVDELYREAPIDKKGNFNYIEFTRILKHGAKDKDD
UniProt Q9H3P2, sequence (Q9H3P2 whole entry, looked up): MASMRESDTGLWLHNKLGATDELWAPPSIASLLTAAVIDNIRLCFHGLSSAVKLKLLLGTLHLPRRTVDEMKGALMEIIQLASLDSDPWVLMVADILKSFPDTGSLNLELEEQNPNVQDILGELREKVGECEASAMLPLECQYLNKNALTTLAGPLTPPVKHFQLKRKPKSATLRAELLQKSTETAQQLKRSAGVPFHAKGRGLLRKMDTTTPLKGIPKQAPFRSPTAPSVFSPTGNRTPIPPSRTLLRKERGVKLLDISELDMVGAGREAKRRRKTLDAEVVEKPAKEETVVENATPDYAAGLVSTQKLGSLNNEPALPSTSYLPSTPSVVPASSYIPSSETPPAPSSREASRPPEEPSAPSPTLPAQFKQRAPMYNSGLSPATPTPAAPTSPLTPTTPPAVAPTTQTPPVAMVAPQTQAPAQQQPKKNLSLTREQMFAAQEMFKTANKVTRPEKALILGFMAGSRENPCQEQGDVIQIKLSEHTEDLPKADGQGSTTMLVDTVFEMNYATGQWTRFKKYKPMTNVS
UniProt O00567, sequence (O00567 whole entry, looked up): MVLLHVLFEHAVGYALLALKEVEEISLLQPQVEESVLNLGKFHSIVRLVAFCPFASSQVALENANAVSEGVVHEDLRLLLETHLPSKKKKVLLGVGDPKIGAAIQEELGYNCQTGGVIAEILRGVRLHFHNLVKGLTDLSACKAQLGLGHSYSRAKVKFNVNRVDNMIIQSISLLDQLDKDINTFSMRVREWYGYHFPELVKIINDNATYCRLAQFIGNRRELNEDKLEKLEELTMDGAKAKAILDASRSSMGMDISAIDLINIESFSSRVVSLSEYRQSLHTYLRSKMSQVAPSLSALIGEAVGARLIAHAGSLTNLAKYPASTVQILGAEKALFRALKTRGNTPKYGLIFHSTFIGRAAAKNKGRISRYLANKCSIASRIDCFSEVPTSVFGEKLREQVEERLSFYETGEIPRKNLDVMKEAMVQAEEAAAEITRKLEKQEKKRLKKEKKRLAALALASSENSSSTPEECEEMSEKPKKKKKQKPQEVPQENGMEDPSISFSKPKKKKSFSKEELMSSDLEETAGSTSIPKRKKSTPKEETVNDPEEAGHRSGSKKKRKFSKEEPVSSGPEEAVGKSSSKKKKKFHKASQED
UniProt Q969V5, sequence (Q969V5 whole entry, looked up): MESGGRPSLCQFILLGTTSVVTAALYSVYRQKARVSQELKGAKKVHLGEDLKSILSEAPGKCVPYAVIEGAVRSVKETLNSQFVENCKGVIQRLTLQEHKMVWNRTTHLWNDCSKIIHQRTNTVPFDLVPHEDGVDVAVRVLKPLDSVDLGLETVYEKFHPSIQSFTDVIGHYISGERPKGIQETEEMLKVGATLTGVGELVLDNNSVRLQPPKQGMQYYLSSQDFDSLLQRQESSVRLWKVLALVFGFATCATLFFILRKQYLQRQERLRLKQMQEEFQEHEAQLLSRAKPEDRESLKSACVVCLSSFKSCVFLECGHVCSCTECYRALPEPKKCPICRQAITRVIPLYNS
UniProt Q14978, sequence (Q14978 whole entry, looked up): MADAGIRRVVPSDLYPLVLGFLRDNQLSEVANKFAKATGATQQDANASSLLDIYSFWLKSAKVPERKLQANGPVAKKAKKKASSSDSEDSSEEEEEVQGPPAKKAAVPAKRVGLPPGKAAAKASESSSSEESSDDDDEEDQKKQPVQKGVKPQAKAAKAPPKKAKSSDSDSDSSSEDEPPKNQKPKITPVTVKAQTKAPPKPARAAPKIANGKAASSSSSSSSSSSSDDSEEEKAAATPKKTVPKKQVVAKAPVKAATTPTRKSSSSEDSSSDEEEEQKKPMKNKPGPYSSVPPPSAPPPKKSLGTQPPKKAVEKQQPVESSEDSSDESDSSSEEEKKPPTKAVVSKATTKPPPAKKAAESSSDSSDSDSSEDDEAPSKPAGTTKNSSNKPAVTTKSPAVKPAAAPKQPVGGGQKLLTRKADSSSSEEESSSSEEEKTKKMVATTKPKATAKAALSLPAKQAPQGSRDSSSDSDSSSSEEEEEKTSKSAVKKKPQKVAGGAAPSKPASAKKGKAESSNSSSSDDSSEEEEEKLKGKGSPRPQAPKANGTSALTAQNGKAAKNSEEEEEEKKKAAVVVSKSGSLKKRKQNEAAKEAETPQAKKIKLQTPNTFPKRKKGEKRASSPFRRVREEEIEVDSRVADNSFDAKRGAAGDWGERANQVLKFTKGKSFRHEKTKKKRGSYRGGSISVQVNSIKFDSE
UniProt Q15102, sequence (Q15102 whole entry, looked up): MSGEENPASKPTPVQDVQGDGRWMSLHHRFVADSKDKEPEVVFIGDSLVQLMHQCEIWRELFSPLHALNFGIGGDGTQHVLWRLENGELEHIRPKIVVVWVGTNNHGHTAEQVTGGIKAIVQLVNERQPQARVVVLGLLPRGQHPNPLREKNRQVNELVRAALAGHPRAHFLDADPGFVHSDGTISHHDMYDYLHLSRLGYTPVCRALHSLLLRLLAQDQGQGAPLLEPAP
UniProt O00566, sequence (O00566 whole entry, looked up): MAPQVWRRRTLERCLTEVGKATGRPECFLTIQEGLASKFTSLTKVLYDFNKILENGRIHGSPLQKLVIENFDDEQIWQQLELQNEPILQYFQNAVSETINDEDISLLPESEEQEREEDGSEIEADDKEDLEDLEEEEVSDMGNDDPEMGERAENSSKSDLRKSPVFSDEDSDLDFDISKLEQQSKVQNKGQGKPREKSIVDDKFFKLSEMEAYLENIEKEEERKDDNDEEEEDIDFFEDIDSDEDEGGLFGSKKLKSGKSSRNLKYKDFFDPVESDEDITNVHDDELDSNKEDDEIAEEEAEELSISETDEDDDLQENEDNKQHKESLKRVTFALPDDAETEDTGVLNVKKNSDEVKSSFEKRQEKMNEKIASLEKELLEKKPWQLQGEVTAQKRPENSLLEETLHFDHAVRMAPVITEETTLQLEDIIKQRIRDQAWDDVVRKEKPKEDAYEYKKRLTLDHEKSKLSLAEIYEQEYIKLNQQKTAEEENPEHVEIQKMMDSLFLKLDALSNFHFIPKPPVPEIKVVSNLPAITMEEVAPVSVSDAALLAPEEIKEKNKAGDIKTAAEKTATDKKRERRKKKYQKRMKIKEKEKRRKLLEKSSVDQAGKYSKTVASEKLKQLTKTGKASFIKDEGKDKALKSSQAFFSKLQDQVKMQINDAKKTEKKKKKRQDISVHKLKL

Row | Target | log2 fold change (IRAK-1-4 Inhibitor I) | log2 fold change (ibrutinib) | log2 fold change [1] | log2 fold change (ralimetinib) | log2 fold change [2] | log2 fold change [3] | log2 fold change [4] | log2 fold change (pinometostat) | log2 fold change [5] | log2 fold change [6] | log2 fold change [7] | log2 fold change [8] | log2 fold change [9] | log2 fold change [10] | log2 fold change (Nexturastat A) | log2 fold change (vemurafenib) | log2 fold change [11] | log2 fold change [12] | log2 fold change (givinostat) | log2 fold change (barasertib)
1 | NCAPH (UniProt Q15003) | -0.124 | -0.045 | 0.097 | 0.007 | -0.094 | -0.023 | 0.02 | 0.08 | 0.017 | -0.006 | 0.02 | -0.091 | 0.013 | 0.012 | 0.09 | 0.068 | 0.065 | 0.067 | 0.238 | 0.042
2 | NGLY1 (UniProt Q96IV0) | -0.091 | -0.052 | -0.059 | 0.018 | -0.07 | -0.071 | 0.036 | 0.088 | 0.04 | 0.123 | -0.034 | -0.039 | 0.052 | -0.016 | 0.102 | 0.009 | 0.026 | 0.016 | 0.036 | 0.024
3 | NOP56 (UniProt O00567) | -0.03 | 0.025 | 0.015 | 0.082 | 0.108 | 0.202 | 0.234 | 0.198 | 0.086 | 0.187 | -0.024 | -0.001 | -0.149 | -0.136 | 0.127 | -0.018 | -0.065 | 0.003 | 0.096 | -0.076
4 | OSTM1 (UniProt Q86WC4) | 0.05 | -0.006 | 0.013 | 0.042 | -0.081 | -0.041 | 0.079 | -0.056 | 0.015 | -0.024 | -0.051 | -0.047 | 0 | 0.056 | -0.033 | 0.017 | 0.093 | -0.03 | 0.146 | -0.023
5 | NELFA (UniProt Q9H3P2) | -0.065 | 0 | -0.357 | 0.02 | -0.286 | -0.054 | -0.043 | -0.02 | -0.11 | 0.252 | -0.02 | -0.124 | 0.011 | 0.092 | -0.104 | 0.06 | 0.097 | 0.024 | 0.079 | 0.212
6 | ORC3 isoform 2 (UniProt Q9UBD5) | -0.113 | -0.015 | -0.132 | -0.059 | -0.383 | -0.338 | -0.013 | 0.012 | 0.045 | -0.049 | -0.027 | -0.056 | 0.146 | 0.075 | -0.124 | 0.012 | 0.143 | 0.044 | 0.145 | 0.178
7 | MUL1 (UniProt Q969V5) | 0.009 | 0.009 | -0.113 | -0.008 | -0.068 | -0.004 | 0.027 | 0.021 | -0.016 | -0.01 | -0.061 | -0.015 | 0.01 | -0.004 | -0.022 | -0.039 | 0.024 | 0.11 | 0.005 | 0.005
8 | PAFAH1B3 (UniProt Q15102) | -0.041 | 0.008 | -0.119 | 0.009 | -0.137 | -0.055 | -0.078 | 0.023 | 0 | 0.305 (active) | 0 | -0.096 | 0.098 | 0.03 | 0.019 | -0.014 | -0.012 | 0.005 | -0.022 | 0.035
9 | NMT1 (UniProt P30419) | 0.023 | 0.028 | 0.017 | 0.017 | -0.047 | -0.053 | 0.008 | 0.037 | 0.009 | -0.051 | -0.012 | -0.006 | -0.012 | 0.021 | -0.036 | -0.013 | 0 | 0.023 | -0.284 (active) | -0.015
10 | NOLC1 isoform 2 (UniProt Q14978) | -0.057 | -0.089 | -0.305 (active) | 0.041 | 0.021 | -0.015 | -0.086 | -0.011 | -0.023 | -1.4 (active) | -0.074 | -0.004 | -0.082 | -0.051 | 0.018 | -0.088 | -0.032 | 0.104 | 0.143 | -0.033
11 | MPHOSPH10 (UniProt O00566) | -0.215 | -0.022 | -0.064 | 0.144 | 0.089 | -0.071 | 0.053 | 0.113 | 0.021 | -0.56 | 0.052 | -0.01 | -0.031 | -0.079 | 0.098 | -0.041 | 0.009 | 0.047 | 0.087 | -0.107
12 | PAFAH1B2 (UniProt P68402) | 0.013 | 0.017 | -0.016 | 0.038 | -0.436 (active) | 0.012 | -0.033 | 0.016 | 0.027 | 0.005 | 0.064 | 0.005 | -0.106 | -0.046 | -0.157 | 0.083 | -0.135 | -0.355 | 0.042 | 0.046
13 | MYL12B (UniProt O14950) | 0.047 | 0.043 | 0.067 | 0.143 | -0.013 | 0.005 | -0.015 | 0.011 | -0.045 | -0.004 | 0.005 | -0.015 | 0.014 | 0.007 | -0.005 | 0.039 | 0.054 | 0.136 | -0.023 | 0.014
14 | NBN (UniProt O60934) | -0.009 | -0.008 | -0.147 | -0.028 | -0.062 | -0.025 | 0.007 | 0.009 | -0.029 | -0.02 | 0.017 | -0.008 | -0.01 | 0.014 | -0.03 | 0.081 | 0.047 | 0.04 | 0.054 | 0.022
15 | MND1 (UniProt Q9BWT6) | -0.022 | 0.069 | -0.053 | 0.052 | 0.008 | -0.182 | 0.173 | 0.076 | 0.058 | 0.043 | 0.034 | 0.021 | 0 | 0.025 | -0.043 | -0.016 | -0.024 | -0.091 | 0.048 | -0.032
16 | MORF4L2 (UniProt Q15014) | -0.116 | 0.04 | 0.047 | -0.01 | 0.039 | 0.052 | 0.271 | 0.092 | 0.028 | 0.005 | -0.004 | -0.061 | -0.015 | -0.083 | 0.129 | 0.009 | 0.036 | 0.038 | -0.007 | -0.03
